Data published in PubChem BioAssay AID1578 (Sanford-Burnham Center for Chemical Genomics, 2009).
The whole screen tested about 290,000 compounds, of which about 3,000 (1%) were called active. Rule as the data show it: active = inhibition mostly above about 36% (no sharp cut-off); inactive = mostly below about 34%. Many of the other results were omitted from the sample, so actives are more common in it than they were.

test: NOD1 signaling inhibitors, primary screen, cell-based, luminescence, uHTS (AID 1578); conditions: NOD1-driven NF-kB luciferase reporter cells, at 4 µM, hits give high values;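 also: HEK-293T reporter cells stimulated with the NOD1 agonist gamma-tri-DAP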

Row | SMILES | inhibition
1 | Cc1sc2ncnc(NCC3COc4ccccc4O3)c2c1C (stereo not given) | 44.6% (inactive)
2 | CCCNC(=O)c1ccc(N2CCC3(CC2)CC(c2ccccc2)=NO3)c(NC(=O)c2cccc(C)c2)c1 | 43.2% (inactive)
3 | CCOC(=O)c1ccc(N=c2ssnc2Cl)cc1 | -21.1% (inactive)
4 | Cc1ccsc1/C=N/N1CCOCC1 | -33.4% (inactive)
5 | Cc1ccc2nc(-c3ccccc3)cn2c1 | 18% (inactive)
6 | NC(=O)C1CCN(c2nc(C3CC3)nc3c2nnn3Cc2ccccc2Cl)CC1 | 10.7% (inactive)
7 | Nc1nnnn1/N=C/C=C/c1ccccc1 | 10.1% (inactive)
8 | CCOc1ccc(CNC(=O)CCCC(=O)n2ncc3cc(C)ccc32)cc1 | -10.4% (inactive)
9 | CCOC(=O)N/N=C/c1c(C)c(C(=O)c2ccc(F)cc2)n2ccccc12 | 48.9% (active)
10 | O=C(O)/C=C/c1cccnc1 | -4.2% (inactive)
11 | COc1ccc(NC(=O)c2cc([N+](=O)[O-])ccc2N2CCCC2)cc1 | -23.7% (inactive)
12 | COc1ccc(-c2cn3c4c(sc3n2)CCCC4)cc1 | 1.4% (inactive)
13 | COc1cccc(N(C(=O)c2ccco2)C(C(=O)NC2CCCC2)c2ccc(N(C)C)cc2)c1 (stereo not given) | -6.7% (inactive)
14 | O=C(CSc1ncnc2c1oc1ccccc12)NCc1ccco1 | 72.8% (active)
15 | Cc1ccc(C(c2nnnn2CS(=O)(=O)c2ccc(C)cc2)N2CCN(c3ncccn3)CC2)cc1 (stereo not given) | -41.2% (inactive)
16 | COc1nc(Nc2ccccc2F)nc(OC)n1 | -28.1% (inactive)
17 | COc1ccc2nc(NCCCO)[nH]c2c1 | -28.1% (inactive)
18 | COc1ccc2nc(SCC(=O)Nc3nccs3)[nH]c2c1 | -39.1% (inactive)
19 | Cc1cc(C)n(-c2ccc(C(=O)Nc3sccc3C(N)=O)cc2)n1 | -77.9% (inactive)
20 | Cc1ccc(NC(=O)c2cc(C)nc3ccccc23)c(C)c1 | -34.7% (inactive)
21 | N#Cc1ccc(Oc2ccc(-c3nc4ccccc4nc3-c3ccccc3)cc2)cc1C#N | 3.3% (inactive)
22 | O=[N+]([O-])c1ccccc1C1Nc2cccc3cccc(c23)N1 | 105% (active)
23 | O=C(Oc1c(Cl)cc(Cl)c2cccnc12)c1cccc([N+](=O)[O-])c1 | 105% (active)
24 | C=CCN=C1NN=C(c2ccc3c(c2)OCCO3)CS1 | 67.8% (active)

Row | SMILES | inhibition
25 | Cc1noc(C)c1C(=O)N1CCCC(N2CCN(c3cccc(C(F)(F)F)c3)CC2)C1 (stereo not given) | -31.8% (inactive)
26 | CCNC(=S)N(Cc1cc2cc(C)c(C)cc2[nH]c1=O)C1CCCC1 | -35% (inactive)
27 | CN(c1cc(=O)n2ccccc2n1)C1CCCCC1 | -27.9% (inactive)
28 | CCCN(Cc1cc2cc(C)ccc2[nH]c1=O)S(C)(=O)=O | -18% (inactive)
29 | CCOC(=O)c1ccc(NC(=O)CN2CCc3ccccc3C2)cc1 | -2.1% (inactive)
30 | O=S(=O)(c1ccccc1)N1CCC2(CC1)OCCO2 | -41.5% (inactive)
31 | CSc1ccc(NC(=O)Nc2cccn(Cc3ccccc3F)c2=O)cc1 | 89.6% (active)
32 | COC(=O)c1sc(N2CCN(c3ccc(Cl)cc3)CC2)nc1N | 66.9% (active)
33 | Cc1ccccc1S(=O)(=O)Cc1ccc(C(=O)N2CCN(c3ccccc3F)CC2)o1 | 21.3% (inactive)
34 | O=C(O)c1cccc(NC(=S)N/N=C/c2ccccn2)c1 | 68.3% (active)
35 | CCCCC(CCCC)=N/N=C/c1c(O)n(CC)c2cc(C3=NNC(=O)CC3)ccc12 | -49.6% (inactive)
36 | CC(=O)N1CCN(CC(=O)Nc2ccc([N+](=O)[O-])cc2Br)CC1 | -29.7% (inactive)
37 | CC1(C)CN=C(N(C(=O)Nc2ccccc2)c2ccccc2F)S1 | -4.1% (inactive)
38 | Cc1oc(-c2ccc(Cl)cc2)nc1CN1CCC(C(=O)NCCCN2CCCC2=O)CC1 | 17.3% (inactive)
39 | Cc1cc(C(=O)CCl)c(C)n1-c1cccc([N+](=O)[O-])c1 | 77.4% (active)
40 | Nc1[nH]n2c(=O)cc(-c3ccccc3)nc2c1N=Nc1ccc(S(N)(=O)=O)cc1 | -26% (inactive)
41 | Cc1ccc(S(=O)(=O)NC(=NC(C)C)c2ccccc2)cc1 | -28.2% (inactive)
42 | CC(=O)N1[C@H](Cc2ccccc2)C=C[C@]1(C)C(=O)NCCc1c[nH]c2ccccc12 | -15.7% (inactive)
43 | O=C(CCl)Nc1cccc(Oc2ccccc2)c1 | 75.3% (active)
44 | Cc1ccc(NC(=O)CN(C)C(=O)/C=C/c2cccc(F)c2)cc1 | -1.6% (inactive)
45 | O=C(CNc1ccccc1)N/N=C/c1c(O)ccc2ccccc12 | -10.9% (inactive)
46 | CCCc1cc(-c2[nH]ncc2-c2ccc3c(c2)OCCCO3)c(O)cc1O | 17.6% (inactive)
47 | COc1ccc(NC(=O)CC(C(=O)O)N2CCCCC2)cc1 (stereo not given) | 2.5% (inactive)
48 | Cc1csc(NC(=O)c2cn3ccccc3n2)n1 | 53.2% (active)

Row | SMILES | inhibition
49 | CC(C)NC(=O)CSc1nnc(-c2ccc3ncccc3c2)n1C | -3.6% (inactive)
50 | O=C(NNS(=O)(=O)c1ccccc1)C1CC(c2cccnc2)=NO1 (stereo not given) | -32.5% (inactive)
51 | Cc1c(NC(N)=O)c(=O)n(-c2ccccc2)n1C | 54.9% (active)
52 | CCN1CCN(CC(=O)c2c[nH]c3ccc(C)cc23)CC1 | -10.6% (inactive)
53 | O=C(O)Cn1cc(C(=O)C2CC2)c2ccccc21 | -13.5% (inactive)
54 | Cc1ccc2oc(/N=C(\N)NC(=O)C3CC3)nc2c1 | -13.8% (inactive)
55 | O=S(=O)(c1ccc(F)cc1)N1CCn2c(nc3ccccc32)C1 | -11.7% (inactive)
56 | CCOC(=O)c1cc2c(nc1N)CCCC2 | 1.3% (inactive)
57 | O=c1[nH]cnc2c1sc1nc(-c3ccccc3)c3c(c12)CCCC3 | 34.8% (inactive)
58 | COc1ccc(CN2CCC(n3nccc3NC(=O)c3ccc4c(c3)OCO4)CC2)cc1C | -12.5% (inactive)
59 | COc1cc(/C=C2\CC/C(=C\c3cc(OC)c(OC)c(OC)c3)C2=O)cc(OC)c1OC | 23% (inactive)
60 | O=C(c1ccc(-c2ccccc2)cc1)N1CCN(c2nc3ccccc3o2)CC1 | 35.5% (active)
61 | Cc1cc(C)c(C#N)c(SCC(=O)c2ccc(Cl)cc2Cl)n1 | 68.6% (active)
62 | Cc1c(O)ccc2c(=O)c(Oc3ccccc3)coc12 | -2.7% (inactive)
63 | Cc1ccc(C)c(NC(=O)CN(C)C(=O)CSC(C)C(=O)Nc2cc(C)on2)c1 (stereo not given) | -0.8% (inactive)
64 | COc1cccc(-n2c(Cn3nc(C(F)(F)F)cc3C)n[nH]c2=S)c1 | 2.3% (inactive)
65 | C/C(=N\Nc1ccc(S(=O)(=O)N2CCOCC2)cc1[N+](=O)[O-])C(C)C | -8.2% (inactive)
66 | COc1ccccc1-c1cnnc(N/N=C/c2ccc(-c3cccc(Br)c3)o2)n1 | 52.2% (active)
67 | Nc1ccc2nc(SCc3ccccc3F)sc2c1 | -8.7% (inactive)
68 | CN(C)CCOc1cccc(Cl)c1 | -12.3% (inactive)
69 | CCOC(=O)c1c(COc2ccccc2)oc2ccc(O)cc12 | 0% (inactive)
70 | O=c1c(Cc2ccccc2)c(O)ccn1C1CCCCCCC1 | -38.2% (inactive)
71 | COc1ccc(NC2=NC(=S)N(c3ccccc3C)C23CCCCC3)cc1 | -2.5% (inactive)
72 | CCCn1c(N)c(N(CCOC)C(=O)/C=C/c2cccc(Cl)c2)c(=O)[nH]c1=O | -16.5% (inactive)

Row | SMILES | inhibition
73 | O=C(NCc1ccc(F)cc1)N1CCN(S(=O)(=O)c2ccccc2F)CC1 | -20.3% (inactive)
74 | CCOc1ccc(OCC)c(S(=O)(=O)NCc2cccnc2)c1 | -17.5% (inactive)
75 | Cc1ccc(NC(=S)NNC(=O)c2c(Cl)c(C)nn2C)cc1 | 0% (inactive)
76 | COC(Cn1c(-c2cccc(S(=O)(=O)N(C)C)c2)n[nH]c1=S)OC | -34.1% (inactive)
77 | CC(C)NC(=S)N1CCN(Cc2ccc3c(c2)OCO3)CC1 | -10.8% (inactive)
78 | c1cncc(-c2nnc(C3CCCCC3)o2)c1 | 11.8% (inactive)
79 | CN(C)S(=O)(=O)c1ccc(-c2csc(N/N=C/c3ccc(O)cc3)n2)cc1 | 12.3% (inactive)
80 | CCOC(=O)C(c1ccccc1)C(Nc1ccc(F)cc1)c1ccccn1 (stereo not given) | -2% (inactive)
81 | O=S1(=O)CCOCCCN1Cc1cccc(F)c1 | -39.7% (inactive)
82 | S=c1nc(-c2ccccc2)[nH]c2ccccc12 | -26.9% (inactive)
83 | CN(C(=O)c1cnc(N2CCN(c3ncccn3)CC2)c2ccccc12)c1ccc(Cl)cc1 | 14.2% (inactive)
84 | CCOC(=O)C1=C(c2ccccc2)ON(C)C1c1ccccc1 (stereo not given) | -0.8% (inactive)
85 | Cc1ccc(N=Nc2[nH]c3ccccc3c2O)cc1 | -16% (inactive)
86 | CC(=O)c1ccc(NCC2COc3ccccc3O2)c([N+](=O)[O-])c1 (stereo not given) | -11.7% (inactive)
87 | COc1ccc(-c2csc3ncnc(Cl)c23)cc1 | -16.4% (inactive)
88 | Cc1ccc(N=Nc2c(N)[nH]n3c(=O)cc(C)nc23)cc1 | -20.5% (inactive)
89 | COc1ccc2c(c1)C(=O)C(=O)N2CC1COc2ccccc2O1 (stereo not given) | -10% (inactive)
90 | O=C(NCCc1ccccc1)C(=O)NCC1OCCCN1S(=O)(=O)c1cccs1 (stereo not given) | -40.9% (inactive)
91 | N#CCCN(C(=O)CCl)c1cccc(Cl)c1 | 58% (active)
92 | c1ccc(-c2ccc(-c3ccccn3)nn2)nc1 | 27.1% (inactive)
93 | Cc1cc(=O)oc2cc(OCC(=O)NC(Cc3c[nH]c4ccc(O)cc34)C(=O)O)c(Cl)cc12 (stereo not given) | -16.2% (inactive)
94 | c1ccc(-c2csc3ncnc(NCC4COc5ccccc5O4)c23)cc1 (stereo not given) | 75.2% (active)
95 | Cn1c2ccccc2c(=O)c2ccc(C#CC3(O)CCCCC3)cc21 | 82% (active)
